From the supplement of paper PMC4962491 come the findings set out here.

Where a name gives a salt, the structure may show the parent alone. ± gives the standard deviation of the averaged measurements. The full ranking holds about 1,600 compounds; the median of “mitochondrial oxygen consumption rate normalised to cell number, Z score over the library” is about 0.065, and the lowest 2% start at about -2.2. This is one part of a sample in which the lowest values are shown more often than they occur.

The assay relates to FaDu. Put plainly: mitochondrial oxygen consumption rate normalised to cell number, Z score over the library; higher = higher oxygen consumption (negative = OCR reduction). The conditions noted are these: treatment time 24 h; assay medium: 5 mM galactose, 5 mM pyruvate, 4 mM glutamine; 10 µM. On the procedure: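 Primary screen: FaDu cells were incubated 24 h with Pharmakon 1600 / TDI oncology set compounds at 2 or 10 uM. Mitochondrial-specific OCR (basal minus 2 uM antimycin A) was measured on a Seahorse XF96 in assay medium with 5 mM galactose, 5 mM pyruvate and 4 mM glutamine, then corrected for Hoechst cell number and expressed as a Z score […]. Compounds that cut cell number by >66% were excluded. Two repeats.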
Turning to `CCCCCC(C)N` (stereo unspecified), the “mitochondrial oxygen consumption rate normalised” value is -0.846 ± 0.93. `CC#CCn1c(N2CCC[C@@H](N)C2)nc2c1c(=O)n(Cc1nc(C)c3ccccc3n1)c(=O)n2C`: the “mitochondrial oxygen consumption rate normalised” value was 0.0591 ± 0.1. With `CCCCC(=O)O[C@H]1CC[C@H]2[C@@H]3CCc4cc(O)ccc4[C@H]3CC[C@]12C` the figure was -0.519 ± 0.44; with `CCCCC(CC)COC(=O)CC(C(=O)OCC(CC)CCCC)S(=O)(=O)O` (stereo unspecified), 0.149 ± 0.34. With `CCCCC(CC)CN=C(N)N=C(N)NCCCCCCNC(N)=NC(N)=NCC(CC)CCCC` (stereo unspecified), the “mitochondrial oxygen consumption rate normalised” value is -4.17 ± 0.22. For `CC(=O)Nc1ccc(OC(=O)c2ccccc2O)cc1`, the “mitochondrial oxygen consumption rate normalised” value was -0.337 ± 0.25. With `CC(CCc1ccc(O)cc1)NCC(O)c1ccc(O)cc1` (stereo unspecified) the figure was 0.0984 ± 0.26; with `CNNCc1ccc(C(=O)NC(C)C)cc1` [Procarbazine HCl], 0.127 ± 0.26; with `CNNCc1ccc(C(=O)NC(C)C)cc1`, 0.342 ± 0.2. With `C[C@H]1C[C@H]2[C@@H]3CCC4=CC(=O)C=C[C@]4(C)[C@@]3(F)[C@@H](O)C[C@]2(C)[C@@]1(O)C(=O)COP(=O)(O)O` the figure was -0.398 ± 0.27; with `CS(=O)(=O)OCCCCOS(C)(=O)=O`, 0.716 ± 1.1. As for `CS(=O)(=O)OCCCCOS(C)(=O)=O` [Busulfan], the “mitochondrial oxygen consumption rate normalised” value amounted to 0.391 ± 1.2. Consider `NC(=O)c1ccc([N+](=O)[O-])cc1Cl`, for which the “mitochondrial oxygen consumption rate normalised” value amounted to 0.965 ± 0.77. With `O=C(Nc1ccc([N+](=O)[O-])cc1Cl)c1cc(Cl)ccc1O` the figure was -5.97 ± 0.27; with `O=C(O)COCCN1CCN([C@H](c2ccccc2)c2ccc(Cl)cc2)CC1`, -0.965 ± 0.4; with `COc1ccc2nc3cc(Cl)ccc3c(Nc3cc(CN4CCCC4)c(O)c(CN4CCCC4)c3)c2n1`, -0.0207 ± 0.29. With `COc1cc2c(N3CCN(C(=O)Nc4ccc(OC(C)C)cc4)CC3)ncnc2cc1OCCCN1CCCCC1` the figure was 0.241 ± 0.61; with `COc1ccc(OC)c(C(O)CNC(=O)CN)c1` (stereo unspecified), 0.934 ± 0.11. As for `C[n+]1ccccc1/C=N/O`, the “mitochondrial oxygen consumption rate normalised” value is 0.788 ± 0.1. `Cc1ncc(C[n+]2csc(CCO)c2C)c(N)n1`: the “mitochondrial oxygen consumption rate normalised” value was found to be 1.53 ± 0.67. Consider `CC1(O)CCC(C(C)(C)O)CC1` (stereo unspecified), for which the “mitochondrial oxygen consumption rate normalised” value came to 0.228 ± 0.62.

Turning to `CO[C@@]12[C@H](COC(N)=O)C3=C(C(=O)C(C)=C(N)C3=O)N1C[C@@H]1N[C@@H]12`, the “mitochondrial oxygen consumption rate normalised” value was -2.77 ± 0.14. With `O=C(O)CCC(=O)OC[C@@H](NC(=O)C(Cl)Cl)[C@H](O)c1ccc([N+](=O)[O-])cc1` the figure was -1.19 ± 0.7; with `CC1CC(OC(=O)C(O)c2ccccc2)CC(C)(C)C1` (stereo unspecified), 0.62 ± 0.34; with `C[C@@H](c1ncncc1F)[C@](O)(Cn1cncn1)c1ccc(F)cc1F`, -0.0277 ± 0.47. In the case of `Cc1cc(N)c2ccccc2[n+]1CCCCCCCCCC[n+]1c(C)cc(N)c2ccccc21`, the “mitochondrial oxygen consumption rate normalised” value is -2.58 ± 0.47.

Consider `O=C1NS(=O)(=O)c2ccccc21`, for which the “mitochondrial oxygen consumption rate normalised” value is 0.156 ± 0.036. With `COC(=O)C(N)CS` (stereo unspecified) the figure was 0.244 ± 0.32; with `CC(=O)CC(c1ccc([N+](=O)[O-])cc1)c1c(O)c2ccccc2oc1=O` (stereo unspecified), 0.325 ± 0.51; with `CCOc1cc(NC(C)=O)ccc1C(=O)OC`, -0.0275 ± 0.23. With `CO[C@H](C(=O)[C@@H](O)[C@@H](C)O)[C@@H]1Cc2cc3cc(O[C@H]4C[C@@H](O[C@@H]5C[C@@H](O)[C@H](O)[C@@H](C)O5)[C@H](O)[C@@H](C)O4)c(C)c(O)c3c(O)c2C(=O)[C@H]1O[C@H]1C[C@@H](O[C@@H]2C[C@@H](O)[C@@H](O[C@@H]3C[C@](C)(O)[C@H](O)[C@@H](C)O3)[C@@H](C)O2)[C@H](O)[C@@H](C)O1` the figure was -3.768 ± 0.0062; with `CC1CC2C3CCC4=CC(=O)C=CC4(C)C3(F)C(O)CC2(C)C1C(=O)CO` (stereo unspecified), 0.242 ± 0.014; with `CC(C)CCCC(C)NC(C)C` (stereo unspecified), 0.505 ± 0.85. In the case of `CNC(=O)c1c(I)c(NC(C)=O)c(I)c(C(=O)O)c1I`, the “mitochondrial oxygen consumption rate normalised” value is -0.0805 ± 0.4.

For the molecule `CN1CCCN=C1/C=C/c1cccc(O)c1`, the “mitochondrial oxygen consumption rate normalised” value is 0.441 ± 0.03. With `CCOc1ccc(S(=O)(=O)O)c2cccnc12` the figure was 0.206 ± 0.45; with `CC(C)(C)CC(C)(C)c1cc(Cc2cc(C(C)(C)CC(C)(C)C)cc(-n3nc4ccccc4n3)c2O)c(O)c(-n2nc3ccccc3n2)c1`, 0.425 ± 0.54; with `O=C1c2ccccc2C(=O)C1c1ccccc1`, -1.52 ± 0.92. With `NC[C@H]1O[C@H](O[C@H]2[C@H](O[C@@H]3O[C@H](CO)[C@@H](O)[C@H]3O)[C@@H](O)[C@H](N)C[C@@H]2N)[C@H](N)[C@@H](O)[C@@H]1O` the figure was 0.994 ± 0.3. With `CCCCC(CC)COC(=O)C=Cc1ccc(OC)cc1` (stereo unspecified) the figure was 0.103 ± 0.58.

For `CC(COc1ccccc1)NC(C)C(O)c1ccc(O)cc1` (stereo unspecified), the “mitochondrial oxygen consumption rate normalised” value was 0.554 ± 0.81. For `CC(NCCc1ccc(O)cc1)C(O)c1ccc(O)cc1` (stereo unspecified), the “mitochondrial oxygen consumption rate normalised” value is -0.342 ± 0.3.

In the case of `CCCCCCCCNC(C)C(O)c1ccc(SC(C)C)cc1` (stereo unspecified), the “mitochondrial oxygen consumption rate normalised” value is -3.24 ± 0.087. Turning to `CCCCC(CC)COC(=O)c1ccccc1O` (stereo unspecified), the “mitochondrial oxygen consumption rate normalised” value turned out to be 0.409 ± 0.072. With `Clc1ccc(COC(Cn2ccnc2)c2ccc(Cl)cc2Cl)cc1` (stereo unspecified) the figure was -2.19 ± 0.39; with `Clc1ccc(COC(Cn2ccnc2)c2ccc(Cl)cc2Cl)c(Cl)c1` (stereo unspecified), -0.399 ± 0.35; with `C=CCOC(Cn1ccnc1)c1ccc(Cl)cc1Cl` (stereo unspecified), -0.834 ± 0.055. With `NC(=O)[C@@H]1CCCN1C(=O)[C@H](Cc1c[nH]cn1)NC(=O)[C@@H]1CCC(=O)N1` the figure was -1.1 ± 0.47. For `CC(C)CC(N)=O`, the “mitochondrial oxygen consumption rate normalised” value was found to be 0.337 ± 0.48.

As to `O=C([O-])/C=C/C(=O)[O-].[Fe+2]`, the “mitochondrial oxygen consumption rate normalised” value is -0.129 ± 0.31. For `CC(=O)Oc1cccc(O)c1`, the “mitochondrial oxygen consumption rate normalised” value was 0.689 ± 0.62. For `CC(O)C(=O)O.N` (stereo unspecified), the “mitochondrial oxygen consumption rate normalised” value amounted to 0.0377 ± 0.64. With `Nc1ccn([C@@H]2O[C@H](CO)[C@@H](O)[C@@H]2O)c(=O)n1` the figure was 0.901 ± 0.043; with `Nc1ncn([C@H]2C[C@H](O)[C@@H](CO)O2)c(=O)n1` [Decitabine], 0.0464 ± 0.58; with `Nc1ccn([C@@H]2O[C@H](CO)[C@@H](O)[C@@H]2O)c(=O)n1` [Cytarabine;  Ara-C], 1.36 ± 0.84. As to `Nc1ncn([C@@H]2O[C@H](CO)[C@@H](O)[C@H]2O)c(=O)n1` [Azacitidine], the “mitochondrial oxygen consumption rate normalised” value worked out at 0.38 ± 0.39. With `Nc1ncn([C@@H]2O[C@H](CO)[C@@H](O)[C@H]2O)c(=O)n1` the figure was -2.25 ± 0.072. With `Nc1nc2[nH]cnc2c(=S)[nH]1` the figure was -2.58 ± 0.18; with `Nc1nc2[nH]cnc2c(=S)[nH]1` [Thioguanine], 0.0465 ± 0.27; with `S=c1[nH]cnc2nc[nH]c12`, -1.7 ± 0.17.

As for `CN1CCN(c2cc3c(cc2F)c(=O)c(C(=O)O)cn3-c2ccc(F)cc2)CC1`, the “mitochondrial oxygen consumption rate normalised” value is -0.0696 ± 0.52.

With `CCCCCCCCCCCCCCCCOP(=O)([O-])OCC[N+](C)(C)C`, the “mitochondrial oxygen consumption rate normalised” value was -1.18 ± 0.45.

With `CCC(=O)NCC[C@@H]1CCc2ccc3c(c21)CCO3`, the “mitochondrial oxygen consumption rate normalised” value is -0.125 ± 0.067. On to `CCN(CC)CCNC(=O)c1c(C)[nH]c(/C=C2\C(=O)Nc3ccc(F)cc32)c1C` [Sunitinib Malate], for which the “mitochondrial oxygen consumption rate normalised” value is -0.335 ± 0.17.

Regarding `CCCCCCCCCCOc1cc2c(O)c(C(=O)OCC)cnc2cc1OCC`, the “mitochondrial oxygen consumption rate normalised” value is -0.591 ± 0.88. With `Cc1cc2nc3ccc(N(C)C)cc3[s+]c2cc1N` the figure was -0.959 ± 0.51. With `CN(C)CCC=C1c2ccccc2COc2ccccc21` the figure was 0.0965 ± 0.76; with `CC(=O)Oc1cc(C(C)C)c(OCCN(C)C)cc1C`, -0.219 ± 0.18; with `O=C1CC[C@@H](C(=O)O)N1`, 0.186 ± 1.2.

Regarding `O=C1[C@H](CC[C@H](O)c2ccc(F)cc2)[C@@H](c2ccc(O)cc2)N1c1ccc(F)cc1`, the “mitochondrial oxygen consumption rate normalised” value is -0.13 ± 0.35. With `COc1ccc2cc3[n+](cc2c1OC)CCc1cc2c(cc1-3)OCO2` the figure was -5.87 ± 0.012. With `COc1ccc2c(c1OC)C(=O)O[C@@H]2[C@H]1c2c(cc3c(c2OC)OCO3)CCN1C` the figure was 0.129 ± 0.48; with `CC[C@H]1OC(=O)[C@H](C)C(=O)[C@H](C)[C@@H](O[C@@H]2O[C@H](C)C[C@H](N(C)C)[C@H]2O)[C@](C)(OC)C[C@@H](C)C(=O)[C@H](C)[C@H]2N(CCCCn3cnc(-c4cccnc4)c3)C(=O)O[C@]12C`, -0.0307 ± 0.49. Turning to `NC(=O)NS(=O)(=O)c1ccc(N)cc1`, the “mitochondrial oxygen consumption rate normalised” value came to 0.826 ± 1.4. On to `Cc1cc(-c2ccc(/N=N/c3ccc4c(S(=O)(=O)O)cc(S(=O)(=O)O)c(N)c4c3O)c(C)c2)ccc1/N=N/c1ccc2c(S(=O)(=O)O)cc(S(=O)(=O)O)c(N)c2c1O`, for which the “mitochondrial oxygen consumption rate normalised” value was 1.24 ± 1. With `Cc1cc(=O)oc2cc(O)ccc12` the figure was 0.758 ± 0.23.
